# Measurements as given in the supplement of paper PMC9135407.
# Several values for one entry are separate records, joined by “and”; a condition that tells them apart may be missing. Equal values may be shown once. Where a name gives a salt, the structure may show the parent alone. Out of some 5,800 compounds screened, about 620 (11%) showed activity. The sample holds actives, similar compounds and a random draw of the others, so the mix is not that of the screen.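 Rule for the calls: active = score above a cut-off or among the top three wells of a plate; in these data no inactive exceeds 0.85.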
# Tested on: primary human hepatic stellate cells (donor 1)
# Experiment: scaled lipid accumulation score (0 = DMSO-like, 1 = nortriptyline-like); higher = stronger HSC inactivation (lipid re-accumulation), active = hit call of the paper
# Conditions: 48 h
# [1] = library stock concentration: 1 mM
# [2] = library stock concentration: 3.33 mM
# [3] = library stock concentration: 10 mM
# [4] = library stock concentration: 400 uM
# [5] = library stock concentration: 2 mM
compound,measurement,setting,value
"CCCCCCCCCC(=O)OCC(CO)OC(=O)CCCCCCCCC (stereo not drawn) [1,2-Didecanoyl-sn-glycerol]",scaled lipid accumulation score,[1],≤ 0 (inactive)
"CCCCCCCCCC(=O)OCC(CO)OC(=O)CCCCCCCCC (stereo not drawn) [1,2-Didecanoyl-glycerol (10:0)]",scaled lipid accumulation score,[1],≤ -0.021 (inactive)
CCCCCC(O)C=CC1CC2CC(C1CC=CCCCC(=O)O)C2(C)C [15(R)-Pinane Thromboxane A2],scaled lipid accumulation score,[1],≤ 0 (inactive)
Cc1onc(-c2ccccc2)c1-c1ccc(S(N)(=O)=O)cc1 [Valdecoxib],scaled lipid accumulation score,[2],≤ 0 (inactive)
same,scaled lipid accumulation score,[3],0.226 (inactive) and 0.088 (inactive)
Cc1onc(-c2ccccc2)c1-c1ccc(S(N)(=O)=O)cc1,scaled lipid accumulation score,[3],≤ 0 (inactive)
CCCCCCCCCCCCCCCC(=O)OC [Palmitic Acid methyl ester],scaled lipid accumulation score,[1],0.031 (inactive)
"O=P(O)(O)OC1C(O)C(OP(=O)(O)O)C(O)C(OP(=O)(O)O)C1O [D-myo-Inositol-1,3,5-triphosphate (sodium salt)]",scaled lipid accumulation score,[1],0.025 (inactive)
O=C(O)Cc1sc(-c2ccccc2)nc1-c1ccc(Cl)cc1 [Fentiazac],scaled lipid accumulation score,library stock concentration: 6.1 mM,0.006 (inactive)
CCCCC[C@H](O)/C=C/[C@H]1CCC(=O)[C@@H]1CCCCCCC(=O)O [11-deoxy Prostaglandin E1],scaled lipid accumulation score,[1],0.015 (inactive)
CC(C)=CCC[C@](C)(O)C1CC=C(C)CC1 (stereo partly drawn) [Bisabolol],scaled lipid accumulation score,[3],0.049 (inactive)
Cl.Cl.NC1(c2ccc(-c3nc4ccn5c(=O)[nH]nc5c4cc3-c3ccccc3)cc2)CCC1 [listing 1 of 2 here],scaled lipid accumulation score,[4],1.07 (active)
same,scaled lipid accumulation score,[5],1.23 (active)
Cl.Cl.NC1(c2ccc(-c3nc4ccn5c(=O)[nH]nc5c4cc3-c3ccccc3)cc2)CCC1 [listing 2 of 2 here],scaled lipid accumulation score,[2],1.35 (active)
same,scaled lipid accumulation score,[3],1.02 (active)
"O=C1C(=Cc2ccc(O)cc2)C2=Nc3ccccc3C2=C1C1=C2C(=Nc3ccccc32)C(=Cc2ccc(O)cc2)C1=O [Scytonemin, Lyngbya sp.]",scaled lipid accumulation score,[2],≤ 0 (inactive)
COc1ccc2cc(C(C)C(=O)O)ccc2c1 (stereo not drawn) [Naproxen(+)],scaled lipid accumulation score,library stock concentration: 8.7 mM,0.014 (inactive)
same,scaled lipid accumulation score,[3],≤ 0 (inactive)
CCCCCC(=O)CC[C@@H]1[C@@H](C/C=C\CCCC(=O)OC(C)C)[C@@H](O)C[C@H]1O,scaled lipid accumulation score,[1],≤ 0 (inactive)
Nc1nc2[nH]c(=O)[nH]c2c(=O)[nH]1 [8-hydroxy Guanine (hydrochloride)],scaled lipid accumulation score,[1],≤ 0 (inactive)
CCCCC1C(=O)CCC2C(CCCCCCC(=O)O)C(=O)CC12 (stereo not drawn) [Bicyclo Prostaglandin E1],scaled lipid accumulation score,[1],≤ 0 (inactive)
CC(C)c1ccc2c(c1)CC[C@H]1[C@](C)(CN)CCC[C@]21C.Cl [Leelamine (hydrochloride)],scaled lipid accumulation score,[1],0.297 (active)
CC(C)c1ccc2c(c1)CC[C@H]1[C@](C)(CN)CCC[C@]21C [Lylamine hydrochloride],scaled lipid accumulation score,[3],0.527 (inactive)
CCCCCCCCCCCC(=O)NC[C@]1(C)CCC[C@]2(C)c3ccc(C(C)C)cc3CCC12 (stereo partly drawn) [Lauric Acid Leelamide],scaled lipid accumulation score,[1],0.012 (inactive)
CN(C)C(=O)c1ccc(S(=O)(=O)c2ccc(NC(=O)C(C)(O)C(F)(F)F)c(Cl)c2)cc1 (stereo not drawn),scaled lipid accumulation score,[2],≤ -0.009 (inactive)
same,scaled lipid accumulation score,[3],≤ 0 (inactive)
"CCCC/C=C/C=C/C=C\CCCCCCCC(=O)O [9(Z),11(E),13(E)-Octadecatrienoic Acid]",scaled lipid accumulation score,[1],≤ 0 (inactive)
O=C1Nc2ccc(-c3cccnc3)cc2/C1=C/c1ccc[nH]1 [JAK3 Inhibitor VI],scaled lipid accumulation score,[2],≤ 0 (inactive)
Cc1ccc(NC(=O)Nc2cc(C(F)(F)F)ccc2F)cc1Nc1ccc2c(c1)NC(=O)C2=Cc1ccc[nH]1,scaled lipid accumulation score,[5],1.14 (active)
same,scaled lipid accumulation score,[3],1.61 (active)
Cc1ccc(NC(=O)Nc2cc(C(F)(F)F)ccc2F)cc1Nc1ccc2c(c1)NC(=O)/C2=C\c1ccc[nH]1,scaled lipid accumulation score,library stock concentration: 80 uM,0.038 (inactive)
same,scaled lipid accumulation score,[4],0.353 (inactive)
"CCCCc1c(-c2ccc(OC)cc2)[nH]c2nccnc12 [Aloisine, RP106]",scaled lipid accumulation score,[2],0.036 (inactive)
N#C/C(=C(/N)Sc1ccccc1N)c1cccc(C(O)c2ccncc2)c1 (stereo not drawn) [MEK Inhibitor I],scaled lipid accumulation score,[2],≤ 0 (inactive)
NC(=O)N1c2ccccc2C=Cc2ccccc21,scaled lipid accumulation score,[3],≤ 0 (inactive)
NC(=O)N1c2ccccc2C=Cc2ccccc21 [Carbamazepine],scaled lipid accumulation score,,≤ 0 (inactive)
same,scaled lipid accumulation score,[2],0.025 (inactive)
same,scaled lipid accumulation score,[3],≤ 0 (inactive) and 0.28 (inactive)
OCCN1CCN(CCCN2c3ccccc3Sc3ccc(Cl)cc32)CC1 [Perphenazine] [listing 1 of 2 here],scaled lipid accumulation score,[3],0.916 (active)
Cl.Cl.OCCN1CCN(CCCN2c3ccccc3C=Cc3ccccc32)CC1 [Opipramol dihydrochloride],scaled lipid accumulation score,[3],0.885 (active)
CN1CCN(CCCN2c3ccccc3Sc3ccc(Cl)cc32)CC1 [Prochlorperazine dimaleate],scaled lipid accumulation score,,0.696 (inactive)
same,scaled lipid accumulation score,[3],0.815 (inactive)
OCCN1CCN(CCCN2c3ccccc3Sc3ccc(Cl)cc32)CC1,scaled lipid accumulation score,[3],0.962 (active)
OCCN1CCN(CCCN2c3ccccc3Sc3ccc(Cl)cc32)CC1 [Perphenazine] [listing 2 of 2 here],scaled lipid accumulation score,,0.75 (inactive)
same,scaled lipid accumulation score,library stock concentration: 5 mM,0.605 (inactive)
same,scaled lipid accumulation score,[3],0.329 (inactive)
CN1CCN(CCCN2c3ccccc3Sc3ccc(Cl)cc32)CC1 [Prochlorperazine edisylate],scaled lipid accumulation score,library stock concentration: 3.5 mM,0.713 (inactive)
same,scaled lipid accumulation score,[3],0.523 (inactive)
CCCCC[C@](C)(O)/C=C/[C@H]1C(=O)C[C@H](O)[C@@H]1C/C=C\CCCC(=O)O [15(S)-15-methyl Prostaglandin D2],scaled lipid accumulation score,[1],≤ 0 (inactive)
COC1CCC(C(=O)c2ccc3nc4c(cc3c2)CCCO4)CC1 (stereo not drawn),scaled lipid accumulation score,[3],≤ -0.001 (inactive)
NCC(O)c1ccc(O)c(O)c1 (stereo not drawn),scaled lipid accumulation score,[3],≤ 0 (inactive)
COC(=O)/C=C/c1cccc(N(Cc2ccc(-c3ccc(N(C)C)cc3)cc2)C(=O)C2CCCCC2)c1 [Fexaramine],scaled lipid accumulation score,[3],0.006 (inactive)
CC(NC(=O)Cc1cc(F)cc(F)c1)C(=O)NC1C(=O)N(C)c2ccccc2-c2ccccc21 (stereo not drawn),scaled lipid accumulation score,[2],≤ 0 (inactive)
same,scaled lipid accumulation score,[3],0.235 (inactive)
N[C@@H](Cc1ccc(O)c(I)c1)C(=O)O [3-Iodo-L-tyrosine],scaled lipid accumulation score,[3],≤ -0.055 (inactive)
CCOC(=O)c1ccnc(C(=O)OCC)c1,scaled lipid accumulation score,[1],≤ 0 (inactive)
CC/C=C\C/C=C\C/C=C\CCCCCCCCCC(=O)O [Eicosatrienoic acid (20:3 n-3)],scaled lipid accumulation score,[1],0.075 (inactive)
O=C1NCCN1c1ncc([N+](=O)[O-])s1 [Niridazole],scaled lipid accumulation score,,≤ 0 (inactive)
O=c1[nH]nc(Sc2ncc([N+](=O)[O-])s2)n1-c1ccc2c(c1)OCCO2,scaled lipid accumulation score,[3],1.25 (active)
Nc1nnc(Sc2ncc([N+](=O)[O-])s2)s1,scaled lipid accumulation score,[3],0.438 (inactive)
CCCCC[C@H](O)/C=C/[C@@H]1[C@@H](CCCCCCCO)[C@@H](O)C[C@H]1O [Prostaglandin F1.alpha. Alcohol],scaled lipid accumulation score,[1],≤ 0 (inactive)
CCCCC(=O)Oc1ccccc1C(=O)O [Valeroyl Salicylate],scaled lipid accumulation score,[1],≤ 0 (inactive)
"CC[C@H](CO)Nc1nc(NCc2ccc(-c3ccccn3)cc2)c2ncn(C(C)C)c2n1 [CR8, (R)-Isomer]",scaled lipid accumulation score,[2],≤ 0 (inactive)
CCOC(=O)c1ncc2[nH]c3cccc(OC(C)C)c3c2c1C,scaled lipid accumulation score,[3],0.014 (inactive)
Cc1nc(N=Nc2cc(S(=O)(=O)O)c3cc([N+](=O)[O-])cc(S(=O)(=O)O)c3c2)c(COP(=O)(O)O)c(C=O)c1O [PPNDS tetrasodium],scaled lipid accumulation score,[3],0.229 (inactive)
CCCNCC(O)COc1ccccc1C(=O)CCc1ccccc1 (stereo not drawn) [Propafenone hydrochloride],scaled lipid accumulation score,,0.742 (inactive)
same,scaled lipid accumulation score,library stock concentration: 5.3 mM,0.429 (inactive)
same,scaled lipid accumulation score,[3],0.365 (inactive)
N#Cc1ccccc1OCC(O)CNCCNC(=O)Nc1ccccc1 (stereo not drawn),scaled lipid accumulation score,[3],0.135 (inactive)
CCCNCC(O)COc1ccccc1C(=O)CCc1ccccc1 (stereo not drawn) [Propafenone HCl],scaled lipid accumulation score,[2],0.241 (inactive)
same,scaled lipid accumulation score,[3],0.684 (inactive)
CCCNCC(O)COc1ccccc1C(=O)CCc1ccccc1 (stereo not drawn) [Propafenone],scaled lipid accumulation score,library stock concentration: 5.9 mM,0.566 (inactive)
COCCNC(=O)COc1ccc(OCCNC[C@H](O)COc2ccccc2)cc1 [ZD 7114 hydrochloride],scaled lipid accumulation score,[3],0.134 (inactive)
CCCNCC(O)COc1ccccc1C(=O)CCc1ccccc1 (stereo not drawn) [Rythmol],scaled lipid accumulation score,[3],0.811 (inactive)
CCCNCC(O)COc1ccccc1C(=O)CCc1ccccc1.Cl (stereo not drawn) [Propafenone hydrochloride],scaled lipid accumulation score,[3],0.887 (active)
"O=C(O)COc1ccc(OCCNC[C@H](O)COc2ccccc2)cc1 [ICI 215,001 hydrochloride]",scaled lipid accumulation score,[3],0.013 (inactive)
CC(C)ON(CC(=O)NO)S(=O)(=O)c1ccc(-c2ccccc2)cc1,scaled lipid accumulation score,[1],≤ 0 (inactive)
O=C1NN(C(=O)Nc2ccc(Br)cc2)[C@@H](c2ccccc2)[C@@H]1c1ccccc1,scaled lipid accumulation score,[3],0.026 (inactive)
COc1cccc(-c2cc(F)ccc2[C@H]2Cc3nc(N)nc(C)c3C(=O)N2)n1,scaled lipid accumulation score,[3],0.937 (active)
COc1ccc(-c2cc3c(C)nc(N)nc3n([C@H]3CC[C@H](OCCO)CC3)c2=O)cn1,scaled lipid accumulation score,[2],≤ 0 (inactive)
same,scaled lipid accumulation score,[3],0.45 (inactive)
COc1cccc(-c2cc(F)ccc2C2Cc3nc(N)nc(C)c3C(=O)N2)n1 (stereo not drawn),scaled lipid accumulation score,[2],0.806 (inactive)
Cc1ccsc1C(=CCCN1CCC[C@@H](C(=O)O)C1)c1sccc1C,scaled lipid accumulation score,[3],≤ 0 (inactive)
O=C1N[C@@H]2[C@@H](O)[C@@H](O)[C@H](O)[C@@H](CO)N2C1=O [Kifunensine],scaled lipid accumulation score,[1],0.034 (inactive)
CC(CCCCC(=O)Nc1ccc(C(F)(F)F)cc1)NCCc1cnc[nH]1 (stereo not drawn) [HTMT dimaleate],scaled lipid accumulation score,[3],0.519 (inactive)
NC(=O)CCCSc1nc(N)nc(-c2c(Cl)cc3c4c(cccc24)COC3)n1,scaled lipid accumulation score,[2],0.86 (active)
same,scaled lipid accumulation score,[3],0.886 (active)
O=P(O)(O)OC1[C@H](O)[C@H](O)C(O)[C@H](O)[C@H]1O (stereo partly drawn) [D-myo-Inositol-1-phosphate (sodium salt)],scaled lipid accumulation score,[1],0.012 (inactive)
